In ChEMBL document CHEMBL3988442, “University of Dundee, Small-Polar-MMV Screening Library” (2021):
For some of these results: Results with a measured potency or affinity are listed apart.

How the values were obtained:
Parameters in all cases: scale not given: direction of the effect not stated beside the values
[1] = molecular target: Protein translocase subunit SecA (Escherichia coli (strain K12)) (UniProt P10408); assay: Assay to Identify E. coli SecA ATPase Inhibitors; assay type: functional; conditions: 30 µM
Protein translocase subunit SecA (Escherichia coli (strain K12)), sequence (P10408 whole entry): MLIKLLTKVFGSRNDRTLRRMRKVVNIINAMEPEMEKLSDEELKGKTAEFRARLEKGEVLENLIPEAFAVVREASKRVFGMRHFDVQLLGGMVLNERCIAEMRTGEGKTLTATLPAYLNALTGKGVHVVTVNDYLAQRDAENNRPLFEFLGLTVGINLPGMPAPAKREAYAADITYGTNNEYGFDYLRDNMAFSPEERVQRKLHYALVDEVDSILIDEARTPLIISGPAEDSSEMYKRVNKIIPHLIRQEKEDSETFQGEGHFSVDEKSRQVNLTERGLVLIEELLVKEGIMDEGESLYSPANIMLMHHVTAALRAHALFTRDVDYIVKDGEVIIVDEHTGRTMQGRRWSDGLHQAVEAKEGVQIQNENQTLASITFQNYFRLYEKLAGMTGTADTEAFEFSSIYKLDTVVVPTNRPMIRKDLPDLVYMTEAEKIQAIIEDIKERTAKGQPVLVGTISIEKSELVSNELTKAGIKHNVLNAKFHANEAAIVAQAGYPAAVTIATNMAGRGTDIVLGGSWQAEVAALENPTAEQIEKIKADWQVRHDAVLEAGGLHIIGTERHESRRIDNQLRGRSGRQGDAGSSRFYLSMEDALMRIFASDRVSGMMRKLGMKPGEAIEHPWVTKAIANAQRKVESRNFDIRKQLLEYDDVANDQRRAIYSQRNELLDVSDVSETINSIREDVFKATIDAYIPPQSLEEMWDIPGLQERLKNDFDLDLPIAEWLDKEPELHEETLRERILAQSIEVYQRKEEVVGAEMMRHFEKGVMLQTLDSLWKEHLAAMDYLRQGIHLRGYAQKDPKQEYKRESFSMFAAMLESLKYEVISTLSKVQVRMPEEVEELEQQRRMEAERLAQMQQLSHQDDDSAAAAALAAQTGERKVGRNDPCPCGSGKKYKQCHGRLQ

[2] = molecular target: T1, Ubiquitin-activating enzyme e1, putative (Leishmania donovani (strain BPK282A1)) (UniProt E9BSI1); assay: Leishmania donovani Ubiquitin Activating Enzyme (LdE1); assay type: functional; conditions: 30 µM
T1 sequence (whole entry): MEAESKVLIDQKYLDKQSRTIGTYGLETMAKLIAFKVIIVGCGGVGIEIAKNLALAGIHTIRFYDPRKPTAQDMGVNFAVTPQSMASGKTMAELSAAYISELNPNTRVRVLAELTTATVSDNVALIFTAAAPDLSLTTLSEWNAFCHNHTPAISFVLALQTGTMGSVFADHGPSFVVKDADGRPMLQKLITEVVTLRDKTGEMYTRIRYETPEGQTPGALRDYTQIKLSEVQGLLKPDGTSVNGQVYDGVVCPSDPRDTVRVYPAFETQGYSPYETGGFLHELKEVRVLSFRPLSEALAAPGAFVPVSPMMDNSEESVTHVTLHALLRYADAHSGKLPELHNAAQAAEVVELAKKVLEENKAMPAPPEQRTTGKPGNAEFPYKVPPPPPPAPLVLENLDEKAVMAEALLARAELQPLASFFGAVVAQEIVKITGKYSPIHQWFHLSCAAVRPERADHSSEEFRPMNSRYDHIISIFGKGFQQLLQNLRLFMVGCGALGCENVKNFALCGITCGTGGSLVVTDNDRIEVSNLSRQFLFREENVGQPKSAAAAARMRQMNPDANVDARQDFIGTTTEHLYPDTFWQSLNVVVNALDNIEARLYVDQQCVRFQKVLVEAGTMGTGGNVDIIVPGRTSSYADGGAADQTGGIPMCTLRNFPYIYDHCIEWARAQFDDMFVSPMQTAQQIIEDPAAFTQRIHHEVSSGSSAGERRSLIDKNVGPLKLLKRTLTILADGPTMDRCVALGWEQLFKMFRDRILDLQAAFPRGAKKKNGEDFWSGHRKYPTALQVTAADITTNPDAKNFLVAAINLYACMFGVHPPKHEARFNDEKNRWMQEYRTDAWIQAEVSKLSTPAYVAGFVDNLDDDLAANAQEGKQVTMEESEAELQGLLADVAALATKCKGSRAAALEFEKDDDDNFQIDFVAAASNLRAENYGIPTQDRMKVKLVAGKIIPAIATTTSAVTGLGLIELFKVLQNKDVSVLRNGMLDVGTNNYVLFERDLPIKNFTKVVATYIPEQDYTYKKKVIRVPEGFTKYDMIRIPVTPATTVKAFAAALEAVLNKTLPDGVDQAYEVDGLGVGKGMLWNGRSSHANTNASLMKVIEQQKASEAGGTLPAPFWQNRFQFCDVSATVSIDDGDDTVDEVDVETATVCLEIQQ

[3] = molecular target: AMP-activated protein kinase, AMPK (Homo sapiens) (UniProt P54646+O43741+P54619+Q9UGJ0+Q9Y478+Q13131+Q9UGI9); assay: AMP-dependent Kinase enzyme assay. An in vitro enzyme assay that detects ADP turnover that is directly proportional to AMPK activity. This uses naive AMPK that is activated during the assay with MK-8722; assay type: functional; conditions: 30 µM
[4] = molecular target: Sialic acid-binding Ig-like lectin 9 (Homo sapiens) (UniProt Q9Y336); assay: Hs-Siglec9 ALPHAscreen SOP 20170721; conditions: 10 µM
Sialic acid-binding Ig-like lectin 9 (Homo sapiens), sequence (Q9Y336 whole entry): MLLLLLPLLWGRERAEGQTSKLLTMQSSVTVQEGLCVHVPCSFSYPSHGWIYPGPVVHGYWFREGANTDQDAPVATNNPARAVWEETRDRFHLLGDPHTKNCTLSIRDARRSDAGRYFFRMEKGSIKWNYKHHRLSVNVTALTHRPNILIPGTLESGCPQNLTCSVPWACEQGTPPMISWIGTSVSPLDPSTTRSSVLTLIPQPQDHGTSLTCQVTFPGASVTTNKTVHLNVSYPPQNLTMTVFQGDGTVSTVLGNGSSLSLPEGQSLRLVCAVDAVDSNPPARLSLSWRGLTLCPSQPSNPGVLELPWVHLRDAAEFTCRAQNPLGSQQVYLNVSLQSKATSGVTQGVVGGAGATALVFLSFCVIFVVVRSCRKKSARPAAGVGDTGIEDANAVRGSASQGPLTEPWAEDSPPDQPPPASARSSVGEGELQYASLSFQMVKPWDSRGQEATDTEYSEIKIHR

[5] = test system: Trypanosoma cruzi; assay: Trypanosoma cruzi phosphomannomutase and mannose-1-phosphate guanylyltransferase assay; assay type: functional; conditions: 10 µM
[6] = molecular target: T2, Arginase-2, mitochondrial (Homo sapiens) (UniProt P78540); assay: in vitro enzyme assay to detect the production of urea directly proportional to the activity of Arginase II; assay type: functional; conditions: 33.3 µM; note: in the data most compounds retested in dose-response had high values
T2 sequence (whole entry): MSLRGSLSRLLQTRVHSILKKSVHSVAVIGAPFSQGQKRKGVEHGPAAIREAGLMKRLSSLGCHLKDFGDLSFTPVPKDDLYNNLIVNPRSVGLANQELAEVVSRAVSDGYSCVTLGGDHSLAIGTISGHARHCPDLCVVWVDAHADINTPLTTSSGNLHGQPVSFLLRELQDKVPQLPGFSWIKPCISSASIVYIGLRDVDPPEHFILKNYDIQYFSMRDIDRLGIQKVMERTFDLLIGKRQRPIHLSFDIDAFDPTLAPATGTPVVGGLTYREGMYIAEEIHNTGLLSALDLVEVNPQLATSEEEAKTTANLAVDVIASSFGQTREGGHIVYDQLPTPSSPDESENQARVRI

[7] = molecular target: T3, Proteasome subunit beta (Trypanosoma cruzi) (UniProt O96673); assay: Trypanosoma cruzi proteasome chymotrypsin-like activity (TcProtChymo) assay.; note: in the data most compounds retested in dose-response had high values; assay type: functional; conditions: 9.37 µM
T3 sequence (whole entry): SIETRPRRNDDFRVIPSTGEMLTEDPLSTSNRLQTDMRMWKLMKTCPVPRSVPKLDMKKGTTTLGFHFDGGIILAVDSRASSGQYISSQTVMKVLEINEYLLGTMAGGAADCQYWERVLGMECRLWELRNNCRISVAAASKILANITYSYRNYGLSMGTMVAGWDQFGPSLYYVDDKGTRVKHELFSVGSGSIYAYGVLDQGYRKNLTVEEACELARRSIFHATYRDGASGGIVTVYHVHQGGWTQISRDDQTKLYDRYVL

[8] = species on record: Homo sapiens; assay: To identify inhibition of the IFN signalling (Jak-Stat) pathway via expression of an eGFP reporter gene under the control of an IFN-stimulated response element (ISRE) containing MxA promoter.; assay type: functional; conditions: 30 µM
[9] = molecular target: T4, Tyrosyl-tRNA synthetase, putative (Trypanosoma cruzi (strain CL Brener)) (UniProt Q4DSP6); assay: Trypanosoma cruzi tyrosyl tRNA synthetase (TcYRS) _High Tyrosine SOP; assay type: functional; conditions: 30 µM; note: in the data most compounds retested in dose-response had high values
T4 sequence (whole entry): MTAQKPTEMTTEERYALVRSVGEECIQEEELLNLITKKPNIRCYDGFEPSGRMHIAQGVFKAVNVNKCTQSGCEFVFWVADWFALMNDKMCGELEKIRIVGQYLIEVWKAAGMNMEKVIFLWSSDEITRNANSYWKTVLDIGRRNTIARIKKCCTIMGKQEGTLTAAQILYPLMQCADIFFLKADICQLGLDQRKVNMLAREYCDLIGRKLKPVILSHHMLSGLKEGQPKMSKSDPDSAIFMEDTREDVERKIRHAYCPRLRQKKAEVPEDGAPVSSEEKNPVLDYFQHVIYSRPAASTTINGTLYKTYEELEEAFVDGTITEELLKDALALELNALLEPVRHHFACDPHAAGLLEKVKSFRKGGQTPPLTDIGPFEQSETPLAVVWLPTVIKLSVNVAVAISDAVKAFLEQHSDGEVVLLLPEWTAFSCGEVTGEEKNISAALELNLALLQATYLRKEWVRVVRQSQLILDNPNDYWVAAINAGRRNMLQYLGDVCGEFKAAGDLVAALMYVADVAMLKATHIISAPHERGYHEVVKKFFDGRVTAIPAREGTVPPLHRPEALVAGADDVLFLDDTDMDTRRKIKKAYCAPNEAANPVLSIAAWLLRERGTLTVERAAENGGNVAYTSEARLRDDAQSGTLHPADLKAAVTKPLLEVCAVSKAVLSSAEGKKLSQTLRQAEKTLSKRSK

[10] = molecular target: T4, Tyrosyl-tRNA synthetase, putative (Trypanosoma cruzi (strain CL Brener)); assay: Trypanosoma cruzi tyrosyl tRNA synthetase (TcYRS) SOP; assay type: functional; conditions: 30 µM
[11] = molecular target: Chromo domain-containing protein 1 (Saccharomyces cerevisiae (strain ATCC 204508 / S288c) (Baker's yeast)) (UniProt P32657); assay: ScCHD-1 Enzyme Inhibition Assay; assay type: functional; conditions: 30 µM; note: in the data most compounds retested in dose-response had high values
Chromo domain-containing protein 1 (Saccharomyces cerevisiae (strain ATCC 204508 / S288c) (Baker's yeast)), sequence (P32657 whole entry, the tested form may be a part): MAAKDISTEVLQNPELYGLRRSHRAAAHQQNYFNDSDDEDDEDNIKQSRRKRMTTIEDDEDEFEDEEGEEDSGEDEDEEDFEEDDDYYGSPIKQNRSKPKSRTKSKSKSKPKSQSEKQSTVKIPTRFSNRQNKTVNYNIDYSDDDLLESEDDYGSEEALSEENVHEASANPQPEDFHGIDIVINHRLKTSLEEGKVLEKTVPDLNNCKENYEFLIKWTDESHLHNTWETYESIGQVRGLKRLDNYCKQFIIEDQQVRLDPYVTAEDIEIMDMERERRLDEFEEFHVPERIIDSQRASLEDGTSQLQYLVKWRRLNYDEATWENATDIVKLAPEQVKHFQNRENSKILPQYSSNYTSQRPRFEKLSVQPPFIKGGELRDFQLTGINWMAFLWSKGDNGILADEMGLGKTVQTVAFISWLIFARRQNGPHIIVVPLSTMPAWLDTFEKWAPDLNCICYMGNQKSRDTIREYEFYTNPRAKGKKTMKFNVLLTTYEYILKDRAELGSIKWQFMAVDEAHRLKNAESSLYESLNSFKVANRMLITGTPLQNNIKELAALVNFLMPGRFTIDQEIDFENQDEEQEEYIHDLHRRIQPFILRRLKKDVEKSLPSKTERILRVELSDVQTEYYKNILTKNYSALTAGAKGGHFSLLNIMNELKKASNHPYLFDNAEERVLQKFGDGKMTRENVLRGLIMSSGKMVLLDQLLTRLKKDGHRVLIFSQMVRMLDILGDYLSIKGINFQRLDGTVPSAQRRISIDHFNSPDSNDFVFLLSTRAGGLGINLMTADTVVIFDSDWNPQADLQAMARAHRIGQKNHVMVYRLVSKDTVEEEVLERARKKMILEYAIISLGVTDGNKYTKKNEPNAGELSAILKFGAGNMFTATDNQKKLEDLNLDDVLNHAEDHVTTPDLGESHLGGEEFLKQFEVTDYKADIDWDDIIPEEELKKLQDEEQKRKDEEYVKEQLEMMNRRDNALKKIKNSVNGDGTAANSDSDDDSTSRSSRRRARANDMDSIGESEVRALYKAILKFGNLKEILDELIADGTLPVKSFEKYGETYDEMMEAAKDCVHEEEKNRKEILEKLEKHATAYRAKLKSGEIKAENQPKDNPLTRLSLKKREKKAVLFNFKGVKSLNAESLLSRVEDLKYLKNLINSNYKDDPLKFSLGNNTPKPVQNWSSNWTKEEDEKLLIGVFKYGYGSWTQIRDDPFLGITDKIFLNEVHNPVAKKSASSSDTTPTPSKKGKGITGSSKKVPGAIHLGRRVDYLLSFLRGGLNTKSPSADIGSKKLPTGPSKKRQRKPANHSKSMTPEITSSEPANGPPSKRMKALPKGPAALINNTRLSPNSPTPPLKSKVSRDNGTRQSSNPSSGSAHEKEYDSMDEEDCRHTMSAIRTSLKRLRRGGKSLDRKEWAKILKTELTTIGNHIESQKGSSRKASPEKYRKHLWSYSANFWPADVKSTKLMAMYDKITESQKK

SMILES | Percent Effect [1] [%] | Percent Effect [2] [%] | Percent Effect [3] [%] | Percent Effect [4] [%] | Percent Effect [5] [%] | Percent Effect [6] [%] | Percent Effect [7] [%] | Percent Effect [8] [%] | Percent Effect [9] [%] | Percent Effect [10] [%] | Percent Effect [11] [%]
CCCNC(=O)C1CCN(Cc2csc(C(C)(C)C)n2)CC1 | -0.61 | 10.1 | -4.65 | -1.57 | -4.44 | 6.08 | 6.63 | 12.5 | -0.493 | 8.86 | -6.15
CC(C)c1nnc2n1CCN(Cc1csc(CC(=O)N(C)C)n1)C2 | 2.63 | 18.4 | 10.8 | 3.17 | -4.7 | -4.6 | 11.5 | 34.2 | -0.49 | 7.32 | -15
COCCNC(=O)NCc1ccc(OC(C)C)c(F)c1 | -5.47 | 10.5 | -1.85 | 9.7 | 8.5 | -4.68 | 5.67 | 2.01 | 5.42 | 13.6 | 0.0512
COc1ncccc1C(=O)NCC(C)Oc1cccnc1 (stereo unspecified) | -3.65 | 5.41 | 1.52 | 2.58 | 0.386 | 1.91 | 4.83 | -3.73 | 6.88 | 12.2 | -3.26
O=C(c1ccoc1)N1CC[C@@H]2O[C@H](COCc3ccccn3)CC[C@@H]21 | 4.07 | 8.11 | 2.6 | -13.6 | -3.42 | 2.87 | 21.4 | 7.99 | 2.16 | 10.3 | -3.84
Cn1cc(CCC(=O)N2CCN(Cc3ccncc3)CC2)cn1 | -7.43 | 15.6 | 3.53 | -6.41 | -4.87 | -1.42 | 4.22 | 2.24 | 6.8 | 14.6 | -5.86
COc1ccc2cc(C(=O)N3CCCCC3CC(N)=O)[nH]c2c1 (stereo unspecified) | -4.78 | 15.6 | 7.25 | 13.8 | -0.187 | -3.56 | 5.57 | -10.4 | 5.83 | 12.2 | -4.84
Cc1nn(C)c2c(=O)n(CC(=O)Nc3cc(Cl)cc(Cl)c3)nnc12 | 0.37 | 12 | 0.0353 | 1.72 | -6.29 | -1.58 | 19.6 | 12.4 | 2.12 | 10.3 | -8.24
CNC(=O)[C@@]12CCC3(CCN(S(C)(=O)=O)CC3)[C@@H]1CN(S(C)(=O)=O)C2 | -2.26 | 13.5 | -10.4 | 2.21 | -3.81 | 0.248 | 6.78 | 9.73 | 1.07 | 11.1 | 1.21
COCC1CCN(c2cc(C3CN(C)CCO3)nc(C)n2)CC1 (stereo unspecified) | -3.57 | -5.33 | 6.9 | -0.404 | -1.77 | 0.233 | 2.38 | 6.27 | -1.06 | -3.85 | 9.94
Cc1noc(C)c1CCC(=O)N1CCN(CCn2cncn2)CC1 | -2.87 | 4.17 | -6.26 | 2.38 | 0.68 | 1.77 | 21.1 | -11.6 | 8.42 | 10.3 | -3.13
